Compound activity from PubChem.
This is a sample that favours compounds with a hit; in the whole collection about 3.8% have one here.
Beta cell apopt: blocks beta cell apoptosis | INS-1E cytokine-induced death, ATP luminescence, 48 h; percent of positive-control rescue, neutral wells zero | protection from apoptosis, % (test concentration not listed) | hit rate 0.8% among 300,000 | AID 435005;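 active = Every replicate reaches about 75%, or at least half do and their mean reaches it too, limit read from the data; inconclusive = At least half of replicates reach the limit but their mean does not; inactive = Under half of replicates reach the limit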;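 also: 0% = cytokine-treated negative control wells and 100% = positive control rescue; higher means more ATP so stronger rescue from cytokine killing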
Mdm2-MdmX inh: human Mdm2/MdmX binding inhibition; AID 485346; O15151+Q00987; hit rate 3% among 330,000; SaOS-2 split-luciferase Mdm2/MdmX complementation, luminescence; inhibition, % at 8 µM;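 active = inhibition of at least 50% at 8 µM in the primary screen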
697 NFkB inh: lowers PMA/ionomycin-induced NF-kB signal in 697 B cells; inhibition, % at 4 µM; 697 B-cell NF-kB luciferase reporter, 16 h; hit rate 0.33% among 330,000; AID 435022; in the data active = inhibition above about 35%
Jurkat NFkB inh: inhibitors of the PMA/ionomycin-induced NF-kB reporter in Jurkat cells | PMA/ionomycin-induced NF-kB luciferase reporter, luminescence | inhibition, % at 4 µM | hit rate 0.53% among 330,000 | AID 435003; in the data active = inhibition above about 50%
Bfl-1 A1 inh: inhibitors of the anti-apoptotic protein A1, read as caspase activation; MEF A1-2A-BIM cells, Caspase-Glo 3/7 luminescence, 3 h; percent of clofoctol response, vehicle zero; caspase activation, % (no concentration beside the values); hit rate 0.066% among 330,000;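 active = over half of replicate activation scores above 10%, or exactly half above 10 with the replicate mean above 10; inconclusive = replicate mean below 10 yet half the replicates above 10; inactive = over half of replicates below 10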
NTR1 ag: NTR1 (human) agonism. P30989. NTR1-U2OS beta-arrestin-GFP spot imaging, agonist mode. activation, % at 20 µM. hit rate 0.17% among 330,000. AID 493036;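 active = activation at or above 40% of the spot to cytoplasm intensity ratio, with at least 20 cells analyzed; inconclusive = wells under 20 cells, flagged as cytotoxic or low count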;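 also: 0% = DMSO without peptide and 100% = 100 nM NTR1 peptide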
Target sequence (P30989 whole entry, looked up): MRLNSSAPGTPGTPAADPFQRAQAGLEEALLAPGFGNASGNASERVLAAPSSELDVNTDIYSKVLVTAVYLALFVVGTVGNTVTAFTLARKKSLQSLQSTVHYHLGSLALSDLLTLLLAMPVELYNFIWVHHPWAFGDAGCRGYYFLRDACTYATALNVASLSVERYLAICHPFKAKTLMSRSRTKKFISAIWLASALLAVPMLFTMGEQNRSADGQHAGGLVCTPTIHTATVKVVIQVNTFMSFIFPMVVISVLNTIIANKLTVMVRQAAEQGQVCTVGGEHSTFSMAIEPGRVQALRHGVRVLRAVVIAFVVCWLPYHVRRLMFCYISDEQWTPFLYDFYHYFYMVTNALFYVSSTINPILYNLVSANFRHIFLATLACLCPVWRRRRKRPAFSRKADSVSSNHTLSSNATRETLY
Mdm2 MdmX conf: human Mdm2/MdmX binding inhibition, confirmed. luminescent assay. shares compounds with Mdm2-MdmX inh. inhibition, % at 8 µM. hit rate 55% among 10,000; in the data active = inhibition above about 40%
Full FLuc ctr: counter-screen for Mdm2/MdmX inhibitors: full-length luciferase; shares compounds with Mdm2-MdmX inh; SaOS-2 full-length luciferase counterscreen, luminescence; inhibition, % at 8 µM; hit rate 77% among 6,200; AID 504607;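 active = mean inhibition at 8 µM reaching about 37%, which flags the compound as non-specific, limit read from the data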;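 also: p53-null SaOS-2 cells with luciferase driven by a doxycycline-inducible promoter; compound on cells about two nights before reading with doxycycline added after day one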
* hit, by the source's call; ? = inconclusive; nt = no result shown.

SMILES	Beta cell apopt	Mdm2-MdmX inh	697 NFkB inh	Jurkat NFkB inh	Bfl-1 A1 inh	NTR1 ag	Mdm2 MdmX conf	Full FLuc ctr
COc1ccc2cc(C3CC(c4cccs4)=NN3C(C)=O)c(Cl)nc2c1 (centres undefined)	-3	55*	16	-3	0	7	3	nt
CN(CC(=O)Nc1ccccc1C(F)(F)F)C(=O)c1cc([N+](=O)[O-])ccc1N1CCOCC1	2	-6	-12	-14	-1	-1	nt	nt
CCn1nc(C)cc1C(=O)N1CCCC(N2CCN(c3ccccc3OC)CC2)C1 (centres undefined)	-4	13	5	1	?	-1	nt	nt
CCN1C(=O)[C@H]2[C@@H](c3ccc(-c4ccccc4)c(OC)c3)N[C@@](Cc3ccccc3)(C(=O)OC)[C@H]2C1=O	5	33	-9	25	0	0	nt	nt
CCC1(c2ccccc2)NC(=O)N(CC(=O)Nc2cc(S(=O)(=O)N3CCOCC3)ccc2OC(C)C)C1=O (centres undefined)	nt	16	13	1	0	2	nt	nt
CC1CCCCC1NC(=O)CN1C(=O)NC(Cc2ccccc2)(Cc2ccccc2)C1=O (centres undefined)	-4	-1	-2	1	-1	-2	nt	nt
Cc1ccc(/C(N)=N/OC(=O)c2ccc3ccccc3c2)cc1	-5	94*	-111	-55	0	2	38	117*
N#C/C(=N\Nc1ccc(Cl)cc1)C(N)=S	33	64*	-72	-14	-2	4	64*	44*
COc1ccc(Cl)cc1NC(=O)c1nnn(CC(=O)Nc2cc(C)cc(C)c2)c1N	nt	94*	3	7	2	0	57*	55*
CN(C)C1CCN(Cc2cc(COCc3ccccc3)c3cccnc3c2O)C1 (centres undefined)	77*	67*	-61	25	1	-1	71*	33
CCCCn1c(=N)n(CC(=O)c2ccc(Br)s2)c2ccccc21	83*	97*	-12	12	0	4	59*	53*
O=C(N/N=C/c1ccco1)c1cccc(N2CCCC2=O)c1	5	12	2	-13	-3	2	nt	nt
COCCNC(=O)c1c(N)n(-c2ccccc2)c2nc3ccccc3nc12	-4	0	-21	-13	-1	0	nt	nt
Cc1ccc(S(=O)(=O)Nc2cccc(-c3ccc(N4CCCCCC4)nn3)c2)c(C)c1	3	12	-63	-49	0	3	nt	nt
CCOc1ccc(S(=O)(=O)NCCC(=O)NCc2ccccn2)cc1	1	-6	-6	7	1	-1	nt	nt
CCCCN(C)CC(O)Cn1cc(/C=C/C(=O)c2ccc(C)cc2)c2ccccc21 (centres undefined)	10	74*	26	-16	0	11	20	nt
CC(=O)Nc1ccc(N/C=C/C(=O)c2ccccc2)cc1	0	-30	-115	-109	-9	-1	nt	nt
CCOC(=O)Cc1ccc(NC(=O)c2ccccc2Br)cc1	2	-6	32	12	-1	0	nt	nt
CCc1sc(C(=O)Nc2nc(-c3ccccn3)cs2)cc1C	37	64*	6	-9	-2	6	40*	37*
COc1ccc(C(=O)/C=C/c2cn(CC(O)CN3CCN(C)CC3)c3ccccc23)cc1OC (centres undefined)	-4	50*	-10	19	0	1	25	nt
COc1ccc(-c2ccc3c(c2)S(=O)(=O)c2cccc(C(=O)NC[C@@H]4CCCO4)c2C3=O)cc1OC	0	35	31	4	1	1	nt	nt
CNc1cc(C)nc(-n2nc(C)cc2C)n1	4	18	-1	4	0	0	nt	nt
C#CCOCCOCCOCCNc1nc(N2CCN(C(=O)CCCCCCCCCCNC(=O)Cn3cc(CCCCCN)nn3)CC2)nc(N2CCN(C(=O)CCCCCCCCCCNC(=O)[C@H]([C@@H](C)CC)n3cc(CCCCCN)nn3)CC2)n1	39	100*	-47	-16	?	6	21	nt
O=C(Nc1cccc2c1CCCC2)c1ccc(Cl)c([N+](=O)[O-])c1	-5	56*	32	11	-1	8	27	nt
COc1cccc(NC(=O)CN2C(=O)COc3ccc(S(=O)(=O)N4CCC(C)CC4)cc32)c1	1	26	-22	-11	0	1	nt	nt
SMILES	Beta cell apopt	Mdm2-MdmX inh	697 NFkB inh	Jurkat NFkB inh	Bfl-1 A1 inh	NTR1 ag	Mdm2 MdmX conf	Full FLuc ctr
CCCc1c(C(=O)N/N=C(/C)c2ccncc2)nnn1-c1nonc1N	-1	-1	19	27	0	-1	nt	nt
COC(=O)c1ccc(Nc2c([N+](=O)[O-])ccc3nonc23)cc1	3	1	-18	-7	0	2	nt	nt
CSc1ccc(C2C(C#N)=C(N)Oc3cc4c(cc32)OCO4)cc1 (centres undefined)	6	69*	-2	32	1	2	60*	60*
O=C(C1CC(=O)N(c2ccc3c(c2)OCCO3)C1)N1CCCC(C(F)(F)F)C1 (centres undefined)	0	14	11	-15	0	0	nt	nt
COc1cc2c(cc1OC)CN(C(=O)/C=C/c1cccs1)CC2	3	65*	-68	49	1	0	62*	59*
Cc1cc2nc(-c3ccc(SCc4ccc(C(=O)O)cc4)nc3)[nH]c2cc1C	6	nt	nt	nt	-1	nt	nt	nt
COc1ccc2[nH]c(=O)c3c(c2c1)OC(C)(C)C=C3	-27	90*	4	9	1	-2	75*	57*
Cc1ccc(/C=N/NC(=O)c2c(-c3ccccc3)noc2C)c(O)c1	93*	65*	-70	-19	0	1	62*	31
O=C(NCC1CCCO1)c1cc([N+](=O)[O-])ccc1N1CCC(Cc2ccccc2)CC1 (centres undefined)	10	2	5	10	-1	6	nt	nt
CCOc1ccc2nc(C)cc(Nc3ccc(N4CCOCC4)cc3)c2c1	-5	50	7	-1	0	0	19	nt
CCCCCCCCCC(=O)N[C@@H]1c2cc(OC)c(OC)cc2C[C@H]1OCc1ccccc1	nt	89*	-79	nt	nt	2	69*	36
Cc1onc(-c2ccccc2)c1C(=O)N(Cc1ccccc1)C(C)C	nt	-5	-3	8	0	0	nt	nt
Cc1nn(Cc2c(Cl)cccc2Cl)c(C)c1NC(=O)c1sc2ccccc2c1Cl	46	53*	5	1	1	6	14	nt
CN1CCN(c2ccccc2NC(=O)c2ccc(-c3ccc(Cl)cc3Cl)o2)CC1	18	56*	-8	15	0	14	52*	86*
Cc1cc(Oc2nc3c(C)cccn3c(=O)c2/C=C(\C#N)S(=O)(=O)c2ccccc2)ccc1Cl	8	52*	19	9	0	31	7	nt
